Assay results published in PubChem BioAssay (NCI).
This is part of a sample that, as a whole, favours compounds with a hit. Of some 79,000 tested, about 15% had one in any assay. Values without a mark were called inactive. Calls of active or inactive are those of the source. Cut-off read from the data, not from the text of the source: active = growth inhibition above about 70%; inactive = the rest.

Assays:
[1] = NCI Yeast Anticancer Drug Screen. Data for the rad50 strain (AID 155);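 note: 0% = growth of vehicle-only cultures of the same strain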; conditions: S. cerevisiae rad50 strain growth inhibition, stronger effect = higher value
Method in brief: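 Yeast carrying a defined DNA repair defect were exposed to test compounds, and growth was compared with vehicle-treated controls to give percent inhibition.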

[2] = NCI Yeast Anticancer Drug Screen. Data for the mec2-1 strain (AID 157); conditions: S. cerevisiae mec2-1 strain, stronger effect = higher value
Method in brief: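 mec2-1 yeast strain, carrying an alteration in DNA damage repair or cell cycle control, was exposed to compounds; growth inhibition was measured relative to vehicle-treated controls.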

[3] = NCI Yeast Anticancer Drug Screen. Data for the sgs1 mgt1 strain (AID 161);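 note: 0% = growth of cultures given vehicle only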; conditions: S. cerevisiae sgs1 mgt1 strain, stronger effect = higher value
Method in brief: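 Percent growth inhibition was derived by comparing compound-exposed mutant yeast with vehicle-exposed cultures. The strain carries alterations in DNA damage repair.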

[4] = NCI Yeast Anticancer Drug Screen. Data for the cln2 rad14 strain (AID 165);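 note: 0% = growth equal to vehicle treated cultures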; conditions: S. cerevisiae cln2 rad14 strain, stronger effect = higher value
Method in brief: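 Yeast carrying cln2 and rad14 alterations (cell cycle control and DNA damage repair) were exposed to compounds. Growth inhibition was measured against vehicle-treated controls.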

[5] = NCI Yeast Anticancer Drug Screen. Data for the bub3 strain (AID 167); conditions: S. cerevisiae bub3 mutant strain, stronger effect = higher value
Method in brief: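 Compounds were applied to a genetically altered yeast strain carrying a cell-cycle control defect. Growth inhibition was scored against vehicle-treated controls.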

[6] = NCI Yeast Anticancer Drug Screen. Data for the mlh1 rad18 strain (AID 175); conditions: S. cerevisiae mlh1 rad18 strain growth inhibition, stronger effect = higher value
Method in brief: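 Growth inhibition of the yeast strain was measured after compound exposure and expressed relative to vehicle-treated controls. The strain carries defined defects in DNA damage repair.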

[7] = at 5.0 µM (retest, dose inferred, filed as 0.5)
[8] = at 50.0 µM (retest, dose inferred, filed as 5.0)

Row | Structure (SMILES) | growth inhibition [1, 7] | growth inhibition [1, 8] | growth inhibition ([1]; at 50.0 µM) | growth inhibition [2, 7] | growth inhibition [2, 8] | growth inhibition ([2]; at 50.0 µM) | growth inhibition [3, 7] | growth inhibition [3, 8] | growth inhibition ([3]; at 50.0 µM) | growth inhibition [4, 7] | growth inhibition [4, 8] | growth inhibition ([4]; at 50.0 µM) | growth inhibition [5, 7] | growth inhibition [5, 8] | growth inhibition ([5]; at 50.0 µM) | growth inhibition [6, 7] | growth inhibition [6, 8] | growth inhibition ([6]; at 50.0 µM)
1 | COc1cc2c3c(c4ccc(OC)c(OC)c4c2cc1OC)CN1CCC[C@@H]1C3 | 11% | 95% (active) | 92% (active) | 8% | 99% (active) | 93.5% (active) | 15% | 96% (active) | 93% (active) | 1% | 92% (active) | 91.2% (active) | 8% | 98% (active) | 92.3% (active) | -29% | 93% (active) | 88.5% (active)
2 | COC(=O)c1nc(=S)[nH]c(C(=O)OC)c1C(=O)c1c(C)[nH]c2ccccc12 | -7% | -2% | -25% | -3% | 7% | -5.5% | 2% | 1% | -5.15% | 1% | -4% | 30.7% | -6% | -7% | -2.3% | -7% | -2% | 62.2%
3 | CCCC/C=C(\CCCNCCCC)[Si](C)(C)C | 52% | 96% (active) | 89.9% (active) | 49% | 99% (active) | 92.8% (active) | 77% (active) | 99% (active) | 93.3% (active) | 53% | 98% (active) | 90.8% (active) | 78% (active) | 99% (active) | 91% (active) | 81% (active) | 98% (active) | 90.7% (active)
4 | O=[N+]([O-])c1ccc(SC(=S)N2CCCCC2)c([N+](=O)[O-])c1 | 21% | 98% (active) | 98.4% (active) | 16% | 98% (active) | 99% (active) | 15% | 99% (active) | 99.2% (active) | 0% | 92% (active) | 98.4% (active) | 10% | 98% (active) | 98.8% (active) | 21% | 98% (active) | 98.9% (active)
5 | Cc1ccc(NC(=S)SCc2ccc3c(c2)OCO3)cc1Br | 46% | 96% (active) | 89.8% (active) | 29% | 98% (active) | 91.8% (active) | 55% | 98% (active) | 91.9% (active) | 52% | 98% (active) | 88.5% (active) | 58% | 99% (active) | 91% (active) | 36% | 97% (active) | 89.8% (active)
6 | O=[N+]([O-])c1cc(Cl)cc2c1nc(NCCO)c1ccccc12 | 76% (active) | 90% (active) | 75.1% (active) | 26% | 67% | 45.2% | 63% | 93% (active) | 79.7% (active) | 46% | 79% (active) | 65% | 20% | 85% (active) | 79.9% (active) | 86% (active) | 93% (active) | 89.5% (active)
7 | CCOc1ccccc1N=Nc1ccc2oc(=O)c(C(=O)Nc3cccc(C)c3)cc2c1 | 3% | 13% | 52.1% | 3% | -2% | 25.9% | 8% | -5% | 64.8% | -4% | 4% | -76% | -4% | -12% | 9.9% | 3% | 12% | 89% (active)
8 | Nc1nnc2nc(C(C(=O)c3ccccc3Cl)c3nc4nnc(N)n4[nH]c3=O)c(=O)[nH]n12 | -2% | -4% | 93.8% (active) | 1% | 0% | 99.8% (active) | -2% | -2% | 41.5% | -1% | -2% | 74.6% (active) | -1% | -7% | 99.5% (active) | 0% | -4% | 96.5% (active)
9 | COc1ccc2c(c1)CCCN2S(=O)(=O)c1ccc(N)cc1 | -1% | 18% | 45.5% | -3% | 5% | 27.1% | -2% | 16% | 36.8% | 0% | 13% | -6.65% | 3% | 49% | 32.2% | -2% | 12% | 47%
10 | CCCCCCCCCCCCCCCCN(C)c1ccc(S(=O)(=O)O)cc1[N+](=O)[O-] | 43% | 67% | 85.5% (active) | 37% | 71% (active) | 89% (active) | 50% | 62% | 90.5% (active) | 24% | 48% | 68.6% | 60% | 79% (active) | 88.3% (active) | 59% | 73% (active) | 80.1% (active)
11 | C=CCOC(=O)C(O)C(CC)CCCCC (configuration not stated) | 25% | 92% (active) | 52.9% | 0% | 87% (active) | 46% | 9% | 89% (active) | 76.7% (active) | 10% | 31% | 80.2% (active) | 16% | 91% (active) | 54.4% | 17% | 92% (active) | -3.3%
12 | CSC(=S)N/N=C(/C)CC(C)C | 25% | 94% (active) | 57.1% | 14% | 94% (active) | 93% (active) | 10% | 92% (active) | 45.8% | -5% | 88% (active) | 66.8% | 24% | 95% (active) | 95.8% (active) | 16% | 95% (active) | 54%
13 | Cc1c(Cl)ccc2c1NC(=O)C2(O)CC(=O)c1ccc(Cl)cc1 (configuration not stated) | 13% | 98% (active) | 99.2% (active) | 14% | 99% (active) | 99% (active) | 31% | 100% (active) | 99.2% (active) | 31% | 98% (active) | 99.3% (active) | 14% | 99% (active) | 99.3% (active) | 13% | 99% (active) | 99.2% (active)
14 | C[C@H](CCC1=NCCN1)[C@H]1CC[C@H]2[C@@H]3CC[C@@H]4C[C@H](O)CC[C@]4(C)[C@H]3C[C@H](O)[C@]12C | 93% (active) | 99% (active) | 91.3% (active) | 26% | 76% (active) | 93.1% (active) | 39% | 99% (active) | 90.2% (active) | 59% | 99% (active) | 87.8% (active) | -10% | 99% (active) | 91.4% (active) | 32% | 99% (active) | 91% (active)
15 | ON(Cc1ccccc1)C(=S)c1ccccc1 | 23% | 98% (active) | 91.3% (active) | 19% | 99% (active) | 92.8% (active) | 24% | 98% (active) | 91.5% (active) | 1% | 92% (active) | 89.3% (active) | 31% | 98% (active) | 89% (active) | 25% | 98% (active) | 90.7% (active)
16 | O=[n+]1c2c(n([O-])c3ccc4ccccc4c31)-c1cccc3cccc-2c13 | 1% | 7% | 2.4% | -1% | -3% | 15.2% | -4% | -5% | 11.1% | 3% | -7% | 55.9% | -1% | -9% | 19.7% | -2% | 1% | -5.75%
17 | COc1ccc2c(Cc3cccc([N+](=O)[O-])c3)cncc2c1O | 4% | 68% | 29.8% | -2% | 86% (active) | 35.4% | -6% | 65% | 24% | 4% | 76% (active) | 37.1% | 3% | 91% (active) | 85% (active) | 5% | 92% (active) | 58.8%
18 | CC1=NN(c2ccccc2)C(=O)C1N=Nc1cc(Cl)cc(S(=O)(=O)O)c1O (configuration not stated) | 59% | 99% (active) | 66.3% | 66% | 99% (active) | 21.6% | 21% | 52% | 55.7% | 21% | 30% | 29.7% | 66% | 30% | 26.3% | 52% | 99% (active) | 42.5%
19 | CCCCCCCCCCN | 1% | 51% | 65.8% | -1% | 13% | 34.6% | 7% | 36% | 71% (active) | 6% | 19% | 42.2% | 7% | 30% | 47.2% | 6% | 36% | 46.8%
